Test results reported in PubChem BioAssay AID588795 (National Center for Advancing Translational Sciences (NCATS), 2011).
Hit rate of the full screen: of about 390,000 compounds, about 1,400 (0.36%) were called active. Inconclusive results (about 2%) are left out. Shown is part of a subset that was picked to be rich in actives. Values without a mark were called inactive. The call rests on the fitted dose curve; in most records, active means well fitted inhibition curve with a large enough effect; inconclusive means small, poorly fitted or top-dose-only effect; inactive means no such curve, though single readings can be large or run the other way.
Further: nearly all actives have a fitted effect of over 65% in size.
On the % scale 0 is the no-effect control and ±100 the full control effect; potency means the concentration at half of the fitted maximal effect.

These molecules were tested against Flap endonuclease 1 (Homo sapiens) (UniProt P39748) (assay: qHTS Assay for the Inhibitors of Human Flap endonuclease 1 (FEN1).). Conditions: Recombinant FEN1 flap cleavage, fluorescence, 15 min; series mostly up to 114 µM; activity change, negative = inhibition: at the top concentration.
Flap endonuclease 1 (Homo sapiens), sequence (P39748 whole entry, looked up, the tested form may be a part): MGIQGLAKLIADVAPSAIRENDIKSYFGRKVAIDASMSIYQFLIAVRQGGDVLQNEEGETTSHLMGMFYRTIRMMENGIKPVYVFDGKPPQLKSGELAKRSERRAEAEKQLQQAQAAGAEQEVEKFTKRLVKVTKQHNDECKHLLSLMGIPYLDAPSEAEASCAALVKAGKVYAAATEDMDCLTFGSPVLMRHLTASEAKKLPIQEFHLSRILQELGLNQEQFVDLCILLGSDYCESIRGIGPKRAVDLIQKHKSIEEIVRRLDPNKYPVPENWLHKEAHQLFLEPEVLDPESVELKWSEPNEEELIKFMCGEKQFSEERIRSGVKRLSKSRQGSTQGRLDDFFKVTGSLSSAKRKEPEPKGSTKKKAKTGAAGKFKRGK
Text: The major human flap endonuclease FEN1 is an efficient structure-specific enzyme that recognizes and cleaves a 5'-unannealed DNA flap. It belongs to the RAD2 family nucleases, which are involved in DNA metabolism and are highly conserved in prokaryotes and eukaryotes. FEN1 is a key enzyme in DNA replication, repair and maintenance of genomic stability. 5'-flap removal by FEN1 is critical for Okazaki fragment processing during lagging strand DNA synthesis, long-patch base excision repair (LP BER), and regulating or facilitating recombination events. […] Deletion of the yeast FEN1 gene, i.e. rad27, results in an increased frequency of short DNA (3-32 bp) repeats, micro- and mini-satellite formation, trinucleotide repeat expansion, spontaneous recombination events, and a severe growth defect in association with cell cycle arrest in late S/G2 phase. […] Cells from fen1-/- blastocysts show increased apoptotic cell death after ionizing radiation treatment, and chicken cells lacking the fen1 gene are hypersensitive to DNA alkylating agents, e.g. methylmethane sulfonate (MMS) and N-methyl-N'-nitro-N-nitrosoguanidine (MNNG), as well as hydrogen peroxide.
NIH Chemical Genomics Center [NCGC]
NIH Molecular Libraries Probe Centers Network [MLPCN]
Assay Submitter (PI): David Wilson, National Institute of Aging
Three uL of reagents (buffer in column 3 and 4 as negative control and 10 nM FEN1 in columns 1, 2, and 5-48) were dispensed into 1,536-well black solid-bottomed plate. Compounds (23 nL) were transferred via Kalypsys pin tool equipped with 1536-pin array (10 nL slotted pins, V&P Scientific, San Diego, CA). The plates were then incubated for 15 min at room temperature, and 1 uL substrate (50 nM final concentration) were added to start the reaction read twice at 0 min read and 15 min on ViewLux reader. Throughout the screen, reagent bottle and all liquid lines were chilled and made light-tight to minimize reagent degradation. All screening operations were performed on a fully integrated robotic system (Kalypsys, San Diego, CA) containing one RX-130 and two RX-90 anthropomorphic robotic arms (Staubli, Duncan, SC). Library plates were screened starting from the lowest and proceeding to the highest concentration, and a "double-dipping" step of the highest concentration was required to access higher concentrations of compounds. Vehicle-only plates, with DMSO being pin-transferred to the entire column 5-48 compound area, were inserted uniformly at the beginning and the end of each library in order to monitor for and record any shifts in the background, which can be affected by reagent dispensers or loss in enzyme activity overtime. Screening data was corrected, normalized, and concentration-effect relationships were derived by using publicly-available curve fitting algorithms developed in-house (http://ncgc.nih.gov/pub/openhts). A four parameter Hill equation was fitted to the concentration-response data by minimizing the residual error between the modeled and observed responses.
For `C#CCOCCOCCOCCNc1nc(N2CCN(C(=O)CCCCCCCCCCNC(=O)Cn3cc(CCCCCN)nn3)CC2)nc(N2CCN(C(=O)CCCCCCCCCCNC(=O)[C@H](CO)n3cc(CCCSC)nn3)CC2)n1`, the Potency was 39.8 µM (active). With `O=C(COc1ccccc1C(=O)Nc1ccccc1)Nc1cccc(F)c1` the “activity change, negative = inhibition” value was 2.36%. `Cc1cccc(OP(=O)(Nc2c(C)n(C)n(-c3ccccc3)c2=O)Oc2cccc(C)c2)c1` was tested, and the “activity change, negative = inhibition” value was 4.61%. In the case of `CCOC(=O)c1c(Cc2ccc(Cl)cc2)c[nH]c1C`, the Potency is reported as 89.1 µM (active). `COc1cc(OC)c2c(C)cc(=O)oc2c1C(CCN1CCCCC1)c1ccc(N(C)C)cc1` (centres undefined) was tested, and the “activity change, negative = inhibition” value was -18.3%. In the case of `CCOc1cccc(/C=N/N2C(=O)CSC2=S)c1O`, the “activity change, negative = inhibition” value is reported as 1.58%. `O=C(NCCc1ccccc1)c1ccc2c(c1)N(Cc1ccccc1)C(=O)c1ccccc1S2(=O)=O` was tested, and the “activity change, negative = inhibition” value was -10.8%. With `COc1cccc2c1C(=O)c1c(O)c3c(c(O)c1C2=O)CC(O)(C(C)=NNC(=O)c1ccc(Cl)c(Cl)c1)CC3OC1CC(N)C(O)C(C)O1` (centres undefined) the Potency was 44.7 µM (active). In the case of `Clc1cccc[n+]1CCCC[n+]1ccccc1Cl`, the Potency is reported as 79.4 µM (active). In the case of `OC(CBr)CN1CCCCC1` (centres undefined), the “activity change, negative = inhibition” value is reported as -5.74%. With `CCc1ccc(OCCCn2c(CCCNC(=O)C3CCCCC3)nc3ccccc32)cc1` the “activity change, negative = inhibition” value was 7.45%. In the case of `COc1ccc(CCn2c3c(c(=O)[nH]c2=S)CN(C(C)C)CN3)cc1OC`, the “activity change, negative = inhibition” value is reported as 1.65%. `O=[N+]([O-])c1c(NCCO)cc(Sc2nc3ccccc3s2)c2nonc12` was tested, and the Potency was 44.7 µM (active). For `COc1cc2nc(N3CCCN(C)CC3)nc(NC(C)C)c2cc1OC`, the “activity change, negative = inhibition” value was -7.37%. In the case of `COc1cccc(/C=N/Nc2ccc(S(=O)(=O)Nc3ccccc3C(=O)O)cc2[N+](=O)[O-])c1O`, the Potency is reported as 79.4 µM (active). For `Oc1ccc(Br)cc1C1C=C(c2ccc3c(c2)OCO3)NC(c2ccc(Cl)cc2)N1` (centres undefined), the “activity change, negative = inhibition” value was -18%. For `C=COC(=O)N1CCN(/[N+]([O-])=N/Oc2ccc([N+](=O)[O-])cc2[N+](=O)[O-])CC1`, the “activity change, negative = inhibition” value was -25.1%. For `O=C(O)c1cccc(N=NN2CCCCCC2)c1`, the “activity change, negative = inhibition” value was -1.46%. `CCOc1ccc(NC(=O)c2ncoc2-c2ccco2)cc1` was tested, and the “activity change, negative = inhibition” value was -10.3%. With `N#Cc1ccc[n+](CC(=O)c2ccc(F)cc2)c1` the “activity change, negative = inhibition” value was 17%. In the case of `CCOC(=O)c1c(C)[nH]c(CCC(=O)NCCCN2CCN(c3cccc(Cl)c3)CC2)c1C`, the “activity change, negative = inhibition” value is reported as -10.7%. In the case of `Cc1ccc(NC2=C(c3ccc(C(F)(F)F)cc3)C(=O)c3ccccc32)cc1F`, the “activity change, negative = inhibition” value is reported as 11%. `CCOC(=O)C1CCN(C(c2ccc(F)cc2)c2sc3nc(-c4ccco4)nn3c2O)CC1` (centres undefined) was tested, and the “activity change, negative = inhibition” value was 19.6%. `CCCCC(CCCC)c1ccc(C=Nc2ccc(/C=C/c3ccnc4ccccc34)cc2)cc1` was tested, and the “activity change, negative = inhibition” value was -8.04%. With `CO/N=C/c1ccc(N2CCN(C(=O)c3cccc(Cl)c3)CC2)c([N+](=O)[O-])c1` the “activity change, negative = inhibition” value was -3.16%. With `Cc1csc[n+]1CCC1CCCCC1` the “activity change, negative = inhibition” value was 3.23%. In the case of `O=C(Nc1ccc(N2CCOCC2)cc1)c1ccc(-c2ccccc2[N+](=O)[O-])o1`, the “activity change, negative = inhibition” value is reported as -16%. In the case of `CN1CCN(c2oc(-c3ccc(COc4ccc(Cl)cc4)o3)nc2C#N)CC1`, the “activity change, negative = inhibition” value is reported as -18.9%. With `CC1CC(C)CN(c2oc(-c3ccc(OCc4ccc(Cl)cc4)cc3)nc2C#N)C1` (centres undefined) the “activity change, negative = inhibition” value was 13.6%. `O=C(c1ccc2c(=O)n(Cc3ccco3)c(=S)[nH]c2c1)N1CCCC1` was tested, and the “activity change, negative = inhibition” value was 5.1%. For `CN(CCOc1ccccc1)C(=O)c1cc(-c2ccco2)nc2ccccc12`, the “activity change, negative = inhibition” value was 6.29%. For `CCN1CCN(c2ccc(/C=C/c3ccnc4ccccc34)cc2)CC1`, the “activity change, negative = inhibition” value was -31.7%. With `O=C(NNC(=O)c1ccccc1O)c1ccccc1O` the “activity change, negative = inhibition” value was -1.19%. With `O=C(C[n+]1ccncc1)c1ccc2c(c1)CCCC2` the “activity change, negative = inhibition” value was 13.6%. With `CCOc1ncccc1C(=O)NNC(=O)c1cccc(S(=O)(=O)Nc2ccccc2OC)c1` the “activity change, negative = inhibition” value was 0.756%. `C=CCNC(=O)c1ccc2nc(-c3ccco3)c(-c3ccco3)nc2c1` was tested, and the “activity change, negative = inhibition” value was -23.2%. For `CCC(=C/c1sc2ccc3ccccc3c2[n+]1C)/C=C1\Sc2ccc3ccccc3c2N1C`, the Potency was 12.6 µM (active). In the case of `CN(C)CCCn1c(-c2ccc(Cl)cc2)csc1=Nc1ccccc1`, the “activity change, negative = inhibition” value is reported as -14.2%. With `CCc1ccc2nc3sc(C(=O)Nc4nnc(CC)s4)c(N)c3cc2c1` the Potency was 44.7 µM (active). For `COC(=O)CCCC1=CC2=CC(=O)C(C)(OC(=O)c3cccs3)C(=O)C2=CN1c1cccc(C#N)c1` (centres undefined), the “activity change, negative = inhibition” value was -1.74%. In the case of `COCCNC(=O)Nc1ccc2nc(-c3ccco3)c(-c3ccco3)nc2c1`, the Potency is reported as 11.2 µM (active). In the case of `COc1ccccc1NC(=O)Nc1nnc(Cc2ccc(F)cc2)s1`, the “activity change, negative = inhibition” value is reported as 26.2%. In the case of `COc1ccc(Cl)cc1NC(=O)CCn1c(=O)c2cccn2c2ccccc21`, the “activity change, negative = inhibition” value is reported as 1.92%. `CSc1nnc(SCc2nc3sc(C(=O)O)c(C)c3c(=O)[nH]2)s1` was tested, and the Potency was 20 µM (active). In the case of `CC(=O)c1ccc[n+](C(C)CCC(C)[n+]2cccc(C(C)=O)c2)c1` (centres undefined), the “activity change, negative = inhibition” value is reported as -9.54%. In the case of `OCC(O)C(O)C(O)C(O)C=Nc1ccc(/C=C/c2ccnc3ccccc23)cc1` (centres undefined), the “activity change, negative = inhibition” value is reported as 5.86%. In the case of `CN(C)c1cccc2ccccc12`, the “activity change, negative = inhibition” value is reported as 1.97%. For `O=C1O/C(=C\c2ccc(O)cc2)C(O)=C1c1ccc(O)cc1`, the “activity change, negative = inhibition” value was -7.29%. `Cc1cc(-c2n[nH]c(=S)n2/N=C/C(Br)=C/c2ccccc2)n[nH]1` was tested, and the “activity change, negative = inhibition” value was -9.91%.
